Experimental data from PubChem BioAssay AID1159580 (chemical genetic matrix, 2015).
The whole screen tested about 5,500 compounds, of which about 2,000 (36%) were called active. Another 18% or so got no clear call; they are omitted. Cut-off read from the data, not from the text of the source: active = normalized growth mostly below about 0.91 (no sharp cut-off); inconclusive = no clear call, values can overlap the other calls; inactive = mostly above about 0.92. The list shows a part of the results.

Experiment: chemical genetic growth profiling, strain panel (AID 1159580);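 note: tested at 20 µM; growth read once vehicle control cultures reached saturation at 30 °C; 1 = growth at the plate median or of vehicle wells; lower values mean less growth of the strain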
Conditions: S. cerevisiae deletion strains, growth OD
[1] = locus YDR150W, strain NUM1, active compounds read low
[2] = locus YJR075W, strain HOC1, active compounds read low
[3] = locus YMR263W, strain SAP30, active compounds read low
[4] = locus YMR307W, strain GAS1, active compounds read low
[5] = locus YNL128W, strain TEP1, active compounds read low
[6] = locus YNL153C, strain GIM3, active compounds read low
[7] = locus YNL322C, strain KRE1, active compounds read low
[8] = locus YPL241C, strain CIN2, active compounds read low

Measured: normalized growth

O=C(N/N=C\C=C\c1ccccc1)c1ccccc1-n1cccc1
inactive: locus YAL013W, strain DEP1, active compounds read low 0.96 | locus YBR229C, strain ROT2, active compounds read low 0.979 | locus YDL101C, strain DUN1, active compounds read low 0.993 | [1] 0.996 | locus YEL061C, strain CIN8, active compounds read low 1 | locus YGR078C, strain PAC10, active compounds read low 0.988 | locus YHR030C, strain SLT2, active compounds read low 0.925 | locus YHR087W, strain rtc3, active compounds read low 0.93 | locus YJL187C, strain SWE1, active compounds read low 0.976 | locus YJR043C, strain POL32, active compounds read low 1.01 | [2] 0.997 | locus YLR039C, strain RIC1, active compounds read low 0.87 | locus YLR058C, strain SHM2 (second series), active compounds read low 0.97 | locus YLR085C, strain ARP6, active compounds read low 0.836 | locus YLR262C, strain YPT6, active compounds read low 0.833 | locus YML094W, strain GIM5, active compounds read low 0.939 | locus YMR219W, strain ESC1, active compounds read low 0.99 | [3] 0.973 | [4] 0.713 | [5] 0.987 | [6] 1 | locus YNL298W, strain CLA4 (second series), active compounds read low 0.928 | [7] 0.996 | locus YNR030W, strain Alg12, active compounds read low 0.906 | locus YPL055C, strain LGE1, active compounds read low 0.899 | [8] 0.948 | locus YPR135W, strain CTF4, active compounds read low 0.795

O=C(O)/C=C/c1cnc[nH]1
inactive: locus YAL040C, strain CLN3, active compounds read low 1.01 | locus YCL061C, strain MRC1 (second series), active compounds read low 1.01 | [1] 1.02 | locus YDR363W, strain ESC2, active compounds read low 1.03 | locus YER002W, strain NOP16, active compounds read low 1 | [2] 1.02 | [3] 1.01 | [4] 1.01 | [5] 1.01 | [6] 1.03 | locus YNL175C, strain NOP13, active compounds read low 0.997 | locus YNL197C, strain WHI3, active compounds read low 0.994 | locus YNL224C, strain SQS1, active compounds read low 0.984 | [7] 1.03 | locus YOR083W, strain WHI5 (second series), active compounds read low 1.01 | [8] 1.01
